The supplement of paper PMC10338343
± gives the standard deviation.

The sequences below were run on MILI (PIWIL2) piRISC loaded with L1MC piRNA (26 nt) (assay: pre-steady-state target cleavage rate (min^-1); guide: L1MC piRNA 5'p-UAACUAAAUACUAUGCAAGCUGUAGG; MIWI and MILI are mouse PIWI proteins and EfPiwi is from a freshwater sponge; tags in brackets are library labels; higher = faster piRNA-guided slicing of the target). Details: auxiliary factor: 500 nM mouse GTSF1.
Experimental: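 Cleave-'n-Seq: a library of target RNAs (target site embedded in constant flanks, ACAGCATTCCGCGTTAGTGATATCCG... 5' flank; DNA-blocked outside the site) at 0.1 nM was incubated with 1 nM active mouse MILI or MIWI piRISC (synthetic 5'-monophosphorylated piRNA guide) with or without 500 nM mouse GTSF1 at 33 °C for 1 min to 16 h. Uncleaved targets were sequenced and normalised to non-target controls, and the pooled three trials were fitted to a burst-and-steady-state model to give the pre-steady-state cleavage rate (min^-1; k3 is constrained to at most 1e-4). Sequence is the target site only; target names encode pairing extent (gX:gY) and contiguous / 1-mismatch / 2-mismatch / bulge geometry. Fits with R² ≤ 0 are excluded.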
UCCUGGAUGAGCUUGCAUAGUAUUUAGGUUA was tested, and the “pre-steady-state target cleavage rate” value was 0.195 ± 0.028. UCCUGGAACUCCUUGCAUAGUAUUUAGAAA was tested, and the “pre-steady-state target cleavage rate” value was 0.162 ± 0.029. For UCCUGGAUGUCGAAGCAUAGUAUUUUGUUA, the “pre-steady-state target cleavage rate” value was 0.0221 ± 0.0061. For UCCUGGAACAGCUUAGCAUAGUAUUUAGUUA, the “pre-steady-state target cleavage rate” value was 0.27 ± 0.019. In the case of UCCUGGUACAGCUUGCUUAGUAUUAAGUUA, the “pre-steady-state target cleavage rate” value is reported as 0.163 ± 0.041. In the case of UCCUGGAUGUCCUUGCUUAGUAAUUAGUUA, the “pre-steady-state target cleavage rate” value is reported as 0.0235 ± 0.0061. In the case of UCCUCCUACAGCUGUGCAUAGUAUUUAGUUA, the “pre-steady-state target cleavage rate” value is reported as 0.321 ± 0.017. With UCCUCCAUGAGCUUGCAUAGUAUUUAGUAA the “pre-steady-state target cleavage rate” value was 0.169 ± 0.018. For UCCUGGAUGUGGUUGCAUAGUAUUUAGAAA, the “pre-steady-state target cleavage rate” value was 0.0521 ± 0.022. With UCCUGGAUGAGCUUGCAUAGUGAUUUAGUUA the “pre-steady-state target cleavage rate” value was 0.00836 ± 0.0043. With “UCCUGGAUCAGCUUGCAUAGUAUUUAGUUC [g2:g22:cont:t1C]” the “pre-steady-state target cleavage rate” value was 0.235 ± 0.016. UCCUGGUAGAGCUUGCAAAGUAUUUAGUUA was tested, and the “pre-steady-state target cleavage rate” value was 0.109 ± 0.0077. With UCCUGGAUGAGCUUGCAUAGUAGUUUAGUUA the “pre-steady-state target cleavage rate” value was 0.115 ± 0.022. With UCCUGCUACAGCUUGCAUAGUAUAUUAGUUA the “pre-steady-state target cleavage rate” value was 0.389 ± 0.042. UCCUGCAACAGCUUGCAUAGUAUUUACAAA was tested, and the “pre-steady-state target cleavage rate” value was 0.232 ± 0.053. UCCUCCUACUCGUUGCAUAGUAUUUAGUAA was tested, and the “pre-steady-state target cleavage rate” value was 0.176 ± 0.024. In the case of UCCUCCUACAGCUUGCAAAGUAAUUAGUUA, the “pre-steady-state target cleavage rate” value is reported as 0.116 ± 0.012. UCCUGGAUGUCCUUGCGUAGUAUUUAGUUA was tested, and the “pre-steady-state target cleavage rate” value was 0.0231 ± 0.0068. UCCUGGAUGUCGAACCAUAGUAGUUUAGUUA was tested, and the “pre-steady-state target cleavage rate” value was under 0.0001. With UCCUGCUACAGCUAGCAUUGUAUUUAGUUA the “pre-steady-state target cleavage rate” value was 0.225 ± 0.019. UCCUGGAUGUGCUUGCUUAGUAUAUAGUUA was tested, and the “pre-steady-state target cleavage rate” value was 0.0668 ± 0.011. For UCCUGGAACUGCUUGCAUACUAUUUAGUUA, the “pre-steady-state target cleavage rate” value was 0.076 ± 0.01. With UCCUGGAUCAGCUUGCAUAGUAUUGUAGUUA the “pre-steady-state target cleavage rate” value was 0.176 ± 0.018.

Same assay, conditions: auxiliary factor: none (no GTSF1)
For UCCUGGAUGAGCUUGCAUAGUAUUUAGGUUA, the “pre-steady-state target cleavage rate” value was 0.0044 ± 0.0031. With UCCUGGAUGUCGAAGCAUAGUAUUUUGUUA the “pre-steady-state target cleavage rate” value was 0.00241 ± 0.0023. UCCUGGAACAGCUUAGCAUAGUAUUUAGUUA was tested, and the “pre-steady-state target cleavage rate” value was 0.00815 ± 0.0027. UCCUGGAUGUCCUUGCUUAGUAAUUAGUUA was tested, and the “pre-steady-state target cleavage rate” value was 0.00598 ± 0.0019. In the case of UCCUCCUACAGCUGUGCAUAGUAUUUAGUUA, the “pre-steady-state target cleavage rate” value is reported as 0.00714 ± 0.0025. For UCCUCCAUGAGCUUGCAUAGUAUUUAGUAA, the “pre-steady-state target cleavage rate” value was 0.00406 ± 0.0021. With UCCUGGAUGAGCUUGCAUAGUGAUUUAGUUA the “pre-steady-state target cleavage rate” value was 0.00434 ± 0.0027. For “UCCUGGAUCAGCUUGCAUAGUAUUUAGUUC [g2:g22:cont:t1C]”, the “pre-steady-state target cleavage rate” value was 0.00817 ± 0.0026. For UCCUGGUAGAGCUUGCAAAGUAUUUAGUUA, the “pre-steady-state target cleavage rate” value was 0.00935 ± 0.0029. For UCCUGGAUGAGCUUGCAUAGUAGUUUAGUUA, the “pre-steady-state target cleavage rate” value was 0.0138 ± 0.0039. UCCUGCUACAGCUUGCAUAGUAUAUUAGUUA was tested, and the “pre-steady-state target cleavage rate” value was 0.00735 ± 0.0029. For UCCUCCUACUCGUUGCAUAGUAUUUAGUAA, the “pre-steady-state target cleavage rate” value was 0.00408 ± 0.0019. UCCUCCUACAGCUUGCAAAGUAAUUAGUUA was tested, and the “pre-steady-state target cleavage rate” value was 0.00331 ± 0.0024. For UCCUGGAUGUCCUUGCGUAGUAUUUAGUUA, the “pre-steady-state target cleavage rate” value was 0.0122 ± 0.0025. UCCUGCUACAGCUAGCAUUGUAUUUAGUUA was tested, and the “pre-steady-state target cleavage rate” value was 0.007 ± 0.0024. With UCCUGGAUGUGCUUGCUUAGUAUAUAGUUA the “pre-steady-state target cleavage rate” value was 0.00411 ± 0.0025. With UCCUGGAUCAGCUUGCAUAGUAUUGUAGUUA the “pre-steady-state target cleavage rate” value was 0.00992 ± 0.0032.
